Article PMC4336329 (PLoS ONE, 2015)
About 14,000 (4.5%) of roughly 310,000 compounds showed an effect of 50% or more. The effect is printed as a negative number. For the sample, strong results were picked, then their nearest neighbours and some compounds at random.

Target: human ether-à-go-go-related gene (hERG) potassium channel (human, UniProt Q12809)
Experiment: primary screen, population patch clamp on CHO cells stably expressing hERG; higher = less effect of the substance
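Also: peak tail current of the secondary pulse compared with the same well before compound.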

Chain of human ether-à-go-go-related gene (hERG) potassium channel (Q12809 whole entry, looked up): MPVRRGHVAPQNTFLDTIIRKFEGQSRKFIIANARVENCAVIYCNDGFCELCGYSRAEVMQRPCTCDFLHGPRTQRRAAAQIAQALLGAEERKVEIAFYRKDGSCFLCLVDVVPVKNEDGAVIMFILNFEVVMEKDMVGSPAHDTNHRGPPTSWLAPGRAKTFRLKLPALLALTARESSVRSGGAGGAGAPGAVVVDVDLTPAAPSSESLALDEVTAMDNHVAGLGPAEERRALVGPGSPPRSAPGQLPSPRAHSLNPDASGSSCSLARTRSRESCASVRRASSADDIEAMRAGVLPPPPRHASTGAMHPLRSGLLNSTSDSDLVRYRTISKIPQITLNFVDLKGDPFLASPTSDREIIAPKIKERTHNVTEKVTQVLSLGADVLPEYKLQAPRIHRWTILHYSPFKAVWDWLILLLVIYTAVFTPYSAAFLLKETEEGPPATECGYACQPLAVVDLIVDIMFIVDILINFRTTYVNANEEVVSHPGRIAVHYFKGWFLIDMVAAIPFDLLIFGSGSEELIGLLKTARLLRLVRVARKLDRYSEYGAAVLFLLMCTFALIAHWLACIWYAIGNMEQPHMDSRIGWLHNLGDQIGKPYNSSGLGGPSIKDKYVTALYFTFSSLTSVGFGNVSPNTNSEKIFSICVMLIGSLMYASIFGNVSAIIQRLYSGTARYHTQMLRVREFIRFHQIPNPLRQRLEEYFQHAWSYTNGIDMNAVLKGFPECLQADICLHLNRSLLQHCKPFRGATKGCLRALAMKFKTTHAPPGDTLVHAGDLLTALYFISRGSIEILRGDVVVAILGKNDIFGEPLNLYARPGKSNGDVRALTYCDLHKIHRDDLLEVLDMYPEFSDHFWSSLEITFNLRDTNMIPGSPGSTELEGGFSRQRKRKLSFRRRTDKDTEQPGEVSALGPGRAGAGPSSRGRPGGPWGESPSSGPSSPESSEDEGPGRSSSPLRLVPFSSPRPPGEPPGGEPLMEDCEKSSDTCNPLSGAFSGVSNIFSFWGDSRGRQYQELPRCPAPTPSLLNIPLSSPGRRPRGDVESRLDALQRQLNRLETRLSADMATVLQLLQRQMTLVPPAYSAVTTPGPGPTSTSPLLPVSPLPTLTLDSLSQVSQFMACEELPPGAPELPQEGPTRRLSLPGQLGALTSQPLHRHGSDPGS

SMILES | hERG current change (%, negative = inhibition) at 10uM [%]
COc1cc2c3nnc(-c4ccc(F)cc4)c-3cn(Cc3ccc(F)cc3)c2cc1OC | -28.5
O=C(CCCCCn1c(=O)[nH]c2ccccc2c1=O)NCCCN1CCN(c2ccccc2F)CC1 | -79.2
Cc1ccc(S(=O)(=O)NCCNc2ccc([N+](=O)[O-])cc2)cc1 | -22.8
CC(C)N1CCN(Cc2ccc3nsnc3c2)CC1CCO (stereo not shown) | 8.66
Cc1ccc(NC(=O)c2nsc(Cl)c2Cl)cc1 | 5.34
CCNc1c2c(nc3ccccc13)CC(C)(C)CC2=O.O=C(O)C(=O)O | -69.9
O=C(c1ccco1)N1CCN(C2CC(=O)N(c3ccc4c(c3)OCO4)C2=O)CC1 (stereo not shown) | -16.8
O=c1[nH]c(CN2CCOCC2)nc2ccccc12 | 0.449
O=C(CNS(=O)(=O)c1ccc(Br)cc1)N1CCN(Cc2ccccc2)CC1 | -17.2
O=C(c1ccc(F)cc1)N1CCN(S(=O)(=O)c2ccc(Br)cc2)CC1 | -5.63
COc1ccccc1C(=O)NC(=O)COC(=O)C1CC1C (stereo not shown) | -3.4
CC1CCCN(C(=O)Cc2cn(Cc3cccc(Cl)c3)c3ccccc23)C1 (stereo not shown) | -5.42
CC(NCc1cccc(OCc2ccccc2)c1)C(O)c1ccccc1.Cl (stereo not shown) | -50.9
Cc1oc(-c2cccc(Cl)c2)nc1CN1CCC(C(=O)NCc2cccnc2)CC1 | -60.9
COc1ccccc1-c1sc2cc3c(cc2c1C#Cc1ccccn1)OCO3 | 8.78
CCC(C)N(C(=O)c1csnn1)C(C(=O)NC1CCCC1)c1ccc(F)cc1 (stereo not shown) | 0.39
Cc1ccc(-n2c(O)c(C=NCCN3CCNCC3)c(=O)[nH]c2=S)cc1 | 22
CCCCCC1CC(CC(=O)Nc2ccc([N+](=O)[O-])cc2)C(=O)O1 (stereo not shown) | -50
Cc1ccnn1CC(=O)N/N=C/c1ccc2c(c1)OCO2 | -7.72
Cl.OC(c1cc(C(F)(F)F)nc2c(C(F)(F)F)cccc12)C1CCCCN1 (stereo not shown) | -12.4
O=C(CCC1CCCC1)NCCS(=O)(=O)N1CCN(c2ccccc2)CC1 | -12.9
O=c1ccc(-c2ccc(S(=O)(=O)NCC3CCN(Cc4cccc(F)c4)CC3)s2)n[nH]1 | -8.55
CCOC(=O)/C=c1\s/c(=C\c2c(OC)ccc3ccccc23)c(=O)n1CC(=O)NCC1CCCO1 (stereo not shown) | 2.13

SMILES | hERG current change (%, negative = inhibition) at 10uM [%]
Cc1cc(C)c2c(=O)n(CC(=O)NCCCN3CCOCC3)sc2n1 | 11.4
CN(CCO)S(=O)(=O)c1ccc2c(c1)C(=NN)c1cc(S(=O)(=O)N(C)CCO)ccc1-2 | 9.76
CCN(CC)CCC(c1ccc2c(c1)OCO2)c1c(OC)cc(OC)c2ccc(=O)oc12 (stereo not shown) | -46.2
Cc1nn(-c2cc(N3CCNCC3)ccc2[N+](=O)[O-])c(=O)c2ccccc12 | -11.4
COc1ccc(NC(=S)N2CCN(c3ccccn3)CC2)cc1 | -0.967
COc1cccc(CC2(CO)CCN(S(=O)(=O)N(C)C)CC2)c1 | 11.9
O=C(Nc1ccc(Br)cc1Cl)c1cnccn1 | 5.88
COc1ccccc1CNC(=O)C(=O)c1cn(CC(=O)N2CCCC2)c2ccccc12 | 15.1
CC(=O)N1CCCN(Cc2cn(-c3cccc(C)c3)nc2-c2cccc(F)c2)CC1 | -16.9
C=CCn1c(SCC#N)nc2sc(CC)cc2c1=O | -16.5
Cc1cc2cc(CCNC(=O)CC(C)(C)C)c(=O)[nH]c2cc1C | 7.53
CCN(CC)S(=O)(=O)c1ccc(N2CCN(CCO)CC2)nc1 | -3.97
CCS(=O)(=O)N1CCC(C(=O)N2CCOCC2)CC1 | 12
CC(=O)N1N=C(c2cccs2)CC1c1ccc(C)o1 (stereo not shown) | 7.07
O=C(O)CSCC(=O)N1CCN(c2ccnc3cc(Cl)ccc23)CC1 | 9.15
Cc1ccc(S(=O)(=O)N2CCC(C(=O)Nc3ccc(C(C)C)cc3)CC2)cc1 | -11.5
CCN(CC)CCN(C(=O)c1ccc(C(=O)c2ccccc2)cc1)c1nc2cc3c(cc2s1)OCO3.Cl | -43.8
Cc1nc2cc(NCc3ccc(Cl)cc3)ccc2n1C | -70.6
CCc1ccc(S(=O)(=O)N/N=C\c2ccc3c(c2)OCO3)cc1 | 9.85
CCC(CC)c1nnc(NC(=O)C2CCN(C(=O)c3ccco3)CC2)s1 | 20.1
O=C(CN1C(=O)NC2(CCc3ccccc32)C1=O)NCC(F)(F)F (stereo not shown) | 2.18
Cc1ccc2oc(C(=O)N3CCN(Cc4ncccc4C)CC3)c(C)c2c1 | -78.3
O=C(O)CC1SC(=Nc2cccc(C(F)(F)F)c2)NC1=O (stereo not shown) | 5.13
